Measurements taken from PubChem BioAssay (NCATS).
Results filed as inconclusive are left out. Active and inactive are the calls of the source. Unless noted, the call rests on the fitted dose curve; in most records, active means well fitted curve in the direction sought with a large enough effect; inconclusive means small, poorly fitted or top-dose-only effect, or another doubt; inactive means no such curve, though single readings can be large; an effect the other way counts as inactive or inconclusive.

Columns and labels:
[1] = AP1 Signaling Pathway (AID 357; active means well fitted curve in either direction with a large enough effect, not every such curve was filed as active;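 further: ME-180 reporter cells stimulated with EGF at its EC50 level; on the % scale 0 is the no-effect control and ±100 the full control effect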); conditions: ME-180 AP-1-bla reporter, EGF-induced, beta-lactamase ratio, 5 h; at 7.69 µM (top of the series) unless noted
Outline: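 Cells are seeded overnight, exposed to compound titrations and an EC50 level of EGF for 5 hours at 37 °C, then loaded with CCF4 dye for 2.5 hours. Beta-lactamase activity under the AP-1 element is read as a blue/green ratio.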

[2] = biological target: Cytochrome P450 1A2 (Homo sapiens) (UniProt P05177); assay: p450-cyp1a2 (AID 410; calls by dose curve;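 further: -100% = full effect of reference inhibitor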)
Cytochrome P450 1A2 (Homo sapiens), sequence (P05177 whole entry, looked up): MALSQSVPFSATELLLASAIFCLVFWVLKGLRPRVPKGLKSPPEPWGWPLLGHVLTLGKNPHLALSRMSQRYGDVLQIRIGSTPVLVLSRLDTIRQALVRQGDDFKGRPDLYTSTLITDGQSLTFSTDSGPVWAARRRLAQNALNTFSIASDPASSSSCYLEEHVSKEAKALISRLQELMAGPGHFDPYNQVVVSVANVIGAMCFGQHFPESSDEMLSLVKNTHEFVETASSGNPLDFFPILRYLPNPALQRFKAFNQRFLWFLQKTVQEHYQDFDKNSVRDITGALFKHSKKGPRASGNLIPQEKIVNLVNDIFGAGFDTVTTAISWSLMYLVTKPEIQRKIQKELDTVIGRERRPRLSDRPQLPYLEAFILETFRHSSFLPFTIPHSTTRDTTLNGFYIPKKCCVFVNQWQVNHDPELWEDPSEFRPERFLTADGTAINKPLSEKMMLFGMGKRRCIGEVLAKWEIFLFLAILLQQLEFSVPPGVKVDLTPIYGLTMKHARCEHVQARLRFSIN
Outline: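 Luminescent demethylation readout: Luciferin-ME (100uM, equal to Km) turned over by 20nM CYP1A2 for 60 min at room temperature after NADPH regeneration addition, following 10 min compound preincubation. Normalization used 57 uM furafylline as full inhibition.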

[3] = NFAT Signaling Pathway (AID 444; active means well fitted curve in either direction with a large enough effect, not every such curve was filed as active;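 further: carbachol stimulus at about its EC50 of 1 µM final; on the % scale 0 is the no-effect control and ±100 the full control effect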); conditions: Jurkat NFAT-bla M1, carbachol, beta-lactamase ratio, 5 h; at 7.69 µM (top of the series) unless noted
Outline: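 Jurkat cells carrying an NFAT-driven β-lactamase reporter and co-transfected muscarinic M1 receptor were treated with compound plus carbachol (1 uM final, an EC50 level) for 5 h at 37 °C. CCF4 loading followed for 1 h at RT; 460/530 nm ratio gave %activity.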

[4] = Stat Signaling Pathway (AID 446; active means well fitted curve in either direction with a large enough effect, not every such curve was filed as active;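 further: ME-180 cervical cancer cells given 40 pM IL-6 alongside compound; SIE-controlled beta-lactamase reporter measured as 460/530 nm FRET emission ratio; on the % scale 0 is the no-effect control and ±100 the full control effect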); conditions: ME-180 (cervical carcinoma) SIE beta-lactamase reporter, IL-6 stimulated, 5 h; at 7.69 µM (top of the series) unless noted
Outline: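 Normalization used AC90 stimulation (300 pM IL-6) and AC90 inhibition (125 nM pan-JAK inhibitor at 40 pM IL-6). The underlying signal is SIE-driven beta-lactamase in ME-180 cells after 5 h IL-6 exposure with compound.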

[5] = biological target: Glucocorticoid receptor (Homo sapiens) (UniProt P04150); assay: GR-GFP Redistribution (AID 450;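 active means compounds whose dose series gives a full or clear partial fitted curve of increased nuclear translocation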; further: potency means the concentration at half of the fitted maximal effect); conditions: U2OS GR-GFP nuclear translocation, laser cytometry, 2 h
Glucocorticoid receptor (Homo sapiens), sequence (P04150 whole entry, looked up, the tested form may be a part): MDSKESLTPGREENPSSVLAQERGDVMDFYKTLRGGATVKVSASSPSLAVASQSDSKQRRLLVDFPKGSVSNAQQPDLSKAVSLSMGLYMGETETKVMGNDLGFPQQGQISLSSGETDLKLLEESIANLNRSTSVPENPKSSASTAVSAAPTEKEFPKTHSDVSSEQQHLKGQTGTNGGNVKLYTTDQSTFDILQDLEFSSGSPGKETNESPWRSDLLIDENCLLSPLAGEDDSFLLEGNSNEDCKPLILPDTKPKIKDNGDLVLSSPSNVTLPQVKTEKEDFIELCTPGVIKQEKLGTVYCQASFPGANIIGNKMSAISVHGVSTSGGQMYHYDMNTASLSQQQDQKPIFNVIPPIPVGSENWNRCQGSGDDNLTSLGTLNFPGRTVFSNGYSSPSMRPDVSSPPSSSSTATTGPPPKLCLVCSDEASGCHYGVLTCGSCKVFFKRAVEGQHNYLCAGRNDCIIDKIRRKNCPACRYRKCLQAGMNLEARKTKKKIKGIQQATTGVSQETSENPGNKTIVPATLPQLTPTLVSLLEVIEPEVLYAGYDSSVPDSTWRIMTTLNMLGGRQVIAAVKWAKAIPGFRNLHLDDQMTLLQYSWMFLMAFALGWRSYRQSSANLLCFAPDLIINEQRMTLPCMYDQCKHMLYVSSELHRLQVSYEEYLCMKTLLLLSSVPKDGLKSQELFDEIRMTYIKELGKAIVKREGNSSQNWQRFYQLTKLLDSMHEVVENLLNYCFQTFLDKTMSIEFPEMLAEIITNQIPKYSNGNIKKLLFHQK

[6] = biological target: Glucocorticoid receptor (Homo sapiens) (UniProt P04150); assay: GR-EFC Redistribution (AID 451; calls by dose curve; further: potency means the concentration at half of the fitted maximal effect); conditions: CHO-K1 GR-EFC translocation, beta-gal luminescence, 2 h
Outline: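 CHO-K1 cells stably expressing nuclear-localized β-gal enzyme acceptor and GR fused C-terminally to the enzyme donor fragment; ligand-driven nuclear translocation restores β-gal by complementation. Compounds titrated up to 46 uM final, 2 h at 37 °C; luminescence read.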

[7] = biological target: Mitogen-activated protein kinase 10 (Mus musculus) (UniProt Q61831); assay: JNK3 AlphaScreen Assay (AID 530; active means well fitted curve in either direction with a large enough effect, not every such curve was filed as active;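 further: kinase came from lysate of stimulated human HepG2 cells; signal reports phosphorylation of biotinylated GST-cJun 1-79 at Ser73 with 10 µM ATP; on the % scale 0 is the no-effect control and ±100 the full control effect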)
Outline: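 Phosphorylation of biotinylated GST-cJun(1-79) at Ser73 is measured by AlphaScreen proximity luminescence. Enzyme is JNK3 in HepG2 lysates activated with interleukin-1beta and tumor necrosis factor alpha; ATP is 10 uM final.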

[8] = biological target: 3',5'-cyclic-AMP phosphodiesterase 4B (Homo sapiens) (UniProt Q07343); assay: qHTS Assay for Inhibitors of PDE-IV (AID 607; active means well fitted activation curve with a large enough effect in the main read-out, with a control signal flat, not every such curve was filed as active; further: % of control where 0% means no effect)
3',5'-cyclic-AMP phosphodiesterase 4B (Homo sapiens), sequence (Q07343 whole entry, looked up): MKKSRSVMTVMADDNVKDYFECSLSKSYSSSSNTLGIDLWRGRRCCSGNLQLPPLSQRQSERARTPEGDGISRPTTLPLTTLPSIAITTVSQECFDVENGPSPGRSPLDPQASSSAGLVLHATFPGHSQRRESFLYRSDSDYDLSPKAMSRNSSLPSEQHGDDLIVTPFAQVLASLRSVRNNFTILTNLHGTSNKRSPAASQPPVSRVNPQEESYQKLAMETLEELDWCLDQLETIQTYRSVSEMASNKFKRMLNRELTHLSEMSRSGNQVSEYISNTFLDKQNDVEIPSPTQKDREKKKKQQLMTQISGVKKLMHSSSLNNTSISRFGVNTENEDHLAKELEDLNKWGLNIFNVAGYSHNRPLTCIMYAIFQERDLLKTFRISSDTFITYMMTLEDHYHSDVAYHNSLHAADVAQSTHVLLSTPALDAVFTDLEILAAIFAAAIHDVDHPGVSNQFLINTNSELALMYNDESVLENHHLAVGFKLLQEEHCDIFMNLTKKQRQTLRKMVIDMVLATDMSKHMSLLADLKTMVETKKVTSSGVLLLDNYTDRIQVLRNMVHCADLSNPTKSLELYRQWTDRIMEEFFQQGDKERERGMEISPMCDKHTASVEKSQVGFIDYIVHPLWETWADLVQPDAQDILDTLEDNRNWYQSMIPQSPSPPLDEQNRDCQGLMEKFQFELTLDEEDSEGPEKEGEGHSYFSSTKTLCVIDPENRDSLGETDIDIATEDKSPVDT
Outline: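 HEK293 ACTOne cells with CNG channel (1000/well), endogenous PDE4; membrane potential dye, compounds up to 22.9 uM final. Fluorescence Ex 535/Em 590; RO 20-1724 (100 uM final) as reference.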

[9] = biological target: Guanine nucleotide-binding protein G(i) subunit alpha-1 (Homo sapiens) (UniProt P63096); assay: qHTS Assay for Inhibitors of RGS12 GoLoco Motif Activity (Green Fluorophore) (AID 879);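 further: 0% = labeled peptide with Gαi1 and full inhibition = labeled peptide alone without protein; negative values mean loss of peptide binding seen as reduced polarization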
Guanine nucleotide-binding protein G(i) subunit alpha-1 (Homo sapiens), sequence (P63096 whole entry, looked up): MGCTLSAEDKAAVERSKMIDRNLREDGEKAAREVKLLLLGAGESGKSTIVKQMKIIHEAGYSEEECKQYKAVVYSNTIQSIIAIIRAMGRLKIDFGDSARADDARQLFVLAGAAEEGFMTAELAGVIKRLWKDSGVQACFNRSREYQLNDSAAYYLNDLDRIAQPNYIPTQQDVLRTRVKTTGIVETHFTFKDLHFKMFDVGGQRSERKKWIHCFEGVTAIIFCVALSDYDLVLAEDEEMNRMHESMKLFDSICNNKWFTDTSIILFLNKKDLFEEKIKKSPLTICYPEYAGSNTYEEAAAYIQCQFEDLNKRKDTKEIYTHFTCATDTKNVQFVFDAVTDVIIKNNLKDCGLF
Outline: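 A drop in FITC polarization marked displacement of the FITC-tagged RGS12 GoLoco peptide (10 nM) from Gαi1 (50 nM). Compounds were incubated 10 min at room temperature in Tris pH 7.5 buffer containing 150 mM NaCl, 0.1 mM GDP and 0.05% NP40; unlabeled peptide titration served as control.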

[10] = qHTS Assay for Identification of Small Molecule Agonists for Thrombopoietin (TPO) Signaling Pathway (AID 917); further: on the % scale 0 is the no-effect control and ±100 the full control effect
Outline: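 First, Ba/F3 cells with human TPO receptor were held overnight without IL-3. Next, compounds and TPO (26 pM final) were added. After 24 hrs at 37 C, luciferase detection reagent was added and luminescence measured following 10 min at room temperature.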

[11] = biological target: Muscarinic acetylcholine receptor M1 (Rattus norvegicus) (UniProt P08482); assay: qHTS Assay for Antagonists of Acetylcholine Muscarinic M1 Receptor: Kinetic Measurement of Intracellular Calcium Response (AID 943);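 further: Fluo-4 calcium signal as peak divided by basal fluorescence over 4 min; nearly all actives have a fitted effect of over 75% in size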
Muscarinic acetylcholine receptor M1 (Rattus norvegicus), sequence (P08482 whole entry, looked up): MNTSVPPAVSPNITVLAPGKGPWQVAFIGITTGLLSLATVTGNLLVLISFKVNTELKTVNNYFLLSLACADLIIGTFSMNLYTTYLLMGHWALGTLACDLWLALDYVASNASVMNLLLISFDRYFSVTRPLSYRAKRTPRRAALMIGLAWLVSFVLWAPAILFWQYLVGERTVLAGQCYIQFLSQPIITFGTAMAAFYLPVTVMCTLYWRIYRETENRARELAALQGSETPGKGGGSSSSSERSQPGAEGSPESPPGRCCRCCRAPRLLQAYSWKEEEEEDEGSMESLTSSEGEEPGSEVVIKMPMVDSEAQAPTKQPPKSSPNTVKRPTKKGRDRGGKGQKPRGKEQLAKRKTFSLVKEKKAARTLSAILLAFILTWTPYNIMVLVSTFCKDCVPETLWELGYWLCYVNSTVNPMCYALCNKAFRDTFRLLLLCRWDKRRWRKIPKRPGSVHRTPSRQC
Outline: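 Antagonism measured as reduction of carbachol-evoked (EC80, 100 nM final) calcium flux in rat M1-CHO cells after 10 min compound exposure. Fluo-4 signal read kinetically; ratio of maximal to basal fluorescence.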

[12] = biological target: Muscarinic acetylcholine receptor M1 (Rattus norvegicus) (UniProt P08482); assay: qHTS Assay for Antagonists of Acetylcholine Muscarinic M1 Receptor: Measurement of IP-One Response (AID 944); further: nearly all actives have a fitted effect of over 75% in size
Outline: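 IP1 accumulation measured via TR-FRET between d2-IP1 and Eu-cryptate anti-IP1 antibody after carbachol (200 nM, EC80) stimulation for 30 min; rat M1-transfected CHO cells received compound 10 min before agonist.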

[13] = biological target: Pyruvate kinase (Leishmania mexicana) (UniProt Q27686); assay: qHTS Validation Assay for Inhibitors of Leishmania Mexicana Pyruvate Kinase (AID 945);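 further: 0% = DMSO only neutral control wells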
Pyruvate kinase (Leishmania mexicana), sequence (Q27686 2-499 E452W): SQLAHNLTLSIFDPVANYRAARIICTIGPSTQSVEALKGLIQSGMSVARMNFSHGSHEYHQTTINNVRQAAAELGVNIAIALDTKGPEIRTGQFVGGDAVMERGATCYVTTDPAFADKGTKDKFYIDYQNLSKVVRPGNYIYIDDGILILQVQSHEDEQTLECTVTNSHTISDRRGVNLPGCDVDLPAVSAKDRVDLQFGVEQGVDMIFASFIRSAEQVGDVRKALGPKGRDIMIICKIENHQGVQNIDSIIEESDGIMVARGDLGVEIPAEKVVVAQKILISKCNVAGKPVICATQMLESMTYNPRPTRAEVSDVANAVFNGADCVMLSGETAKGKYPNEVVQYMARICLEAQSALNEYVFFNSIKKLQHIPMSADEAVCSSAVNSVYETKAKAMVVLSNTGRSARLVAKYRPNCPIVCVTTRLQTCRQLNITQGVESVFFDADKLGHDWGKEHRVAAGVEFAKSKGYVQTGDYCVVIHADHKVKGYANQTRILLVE
Outline: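 LmPYK E451W 0.2 nM; 0.5 mM PEP, 0.1 mM ADP, 7 mM MgCl2, 50 mM KCl, imidazole pH 7.2, 0.01% Tween 20, 0.05% BSA; 1 h RT; PKLight luminescence; DMSO-normalized.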

[14] = biological target: Pyruvate kinase PKM (Homo sapiens) (UniProt P14618); assay: qHTS Assay for Activators of Human Muscle Pyruvate Kinase (AID 954; active means well fitted curve in the direction sought with a large enough effect, not every such curve was filed as active;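 further: 0% = uninhibited enzyme and -100% = no enzyme or full thiadiazolimine inhibition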)
Pyruvate kinase PKM (Homo sapiens), sequence (P14618 whole entry, looked up): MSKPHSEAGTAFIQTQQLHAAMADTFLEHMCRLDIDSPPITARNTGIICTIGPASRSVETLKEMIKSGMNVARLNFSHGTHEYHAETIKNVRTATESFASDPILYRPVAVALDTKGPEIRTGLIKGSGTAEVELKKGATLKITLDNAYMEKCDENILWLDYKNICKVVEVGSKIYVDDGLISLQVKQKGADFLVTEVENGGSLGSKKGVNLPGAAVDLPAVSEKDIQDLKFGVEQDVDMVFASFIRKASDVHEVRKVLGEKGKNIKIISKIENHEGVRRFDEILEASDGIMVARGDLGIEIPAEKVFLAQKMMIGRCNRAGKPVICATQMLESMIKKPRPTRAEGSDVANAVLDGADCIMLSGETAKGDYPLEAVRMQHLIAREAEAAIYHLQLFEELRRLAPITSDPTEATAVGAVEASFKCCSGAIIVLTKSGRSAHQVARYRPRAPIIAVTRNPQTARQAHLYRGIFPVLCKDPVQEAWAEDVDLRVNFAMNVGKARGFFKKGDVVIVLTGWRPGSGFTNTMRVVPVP
Outline: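 Compound pinned into substrate mix (0.5 mM PEP, 0.1 mM ADP), then 0.1 nM PKM2 added; 1 h, RT. Stop/detection luciferase reagent added, luminescence read. Normalized to no-inhibition and no-enzyme or reference-inhibitor controls.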

[15] = biological target: Alpha-galactosidase A (Homo sapiens) (UniProt P06280); assay: Counterscreen for Glucocerebrosidase Inhibitors: qHTS Assay for Human alpha-Galactosidase at pH 4.5 (AID 992); further: 0% is about no effect
Alpha-galactosidase A (Homo sapiens), sequence (P06280 whole entry, looked up): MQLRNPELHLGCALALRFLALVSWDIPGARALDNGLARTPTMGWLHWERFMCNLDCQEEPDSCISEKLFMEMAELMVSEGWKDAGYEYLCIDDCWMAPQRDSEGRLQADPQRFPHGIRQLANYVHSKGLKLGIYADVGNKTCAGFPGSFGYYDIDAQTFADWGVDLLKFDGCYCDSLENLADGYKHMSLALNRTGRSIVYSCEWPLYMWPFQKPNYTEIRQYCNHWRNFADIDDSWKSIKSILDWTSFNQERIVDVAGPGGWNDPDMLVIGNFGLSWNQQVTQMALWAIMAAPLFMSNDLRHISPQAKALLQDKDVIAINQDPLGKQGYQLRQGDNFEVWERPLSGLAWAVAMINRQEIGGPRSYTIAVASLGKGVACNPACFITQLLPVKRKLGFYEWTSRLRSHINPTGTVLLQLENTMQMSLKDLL
Outline: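 Steps: enzyme (2 nM final), then compound across 0.7 nM to 77 uM, then 80 uM fluorogenic galactopyranoside substrate; incubate 20 min at room temperature; quench at pH 10; measure fluorescence at 365/440 nm.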

[16] = biological target: alpha-glucosidase (Oryza sativa, rice) (UniProt Q653V4); assay: Counterscreen for Glucocerebrosidase Inhibitors: qHTS Assay for Rice alpha-Glucosidase at pH 5.0 (AID 997);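 further: 0% = full activity with enzyme and -100% = basal without enzyme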
Outline: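 Endpoint fluorogenic assay at pH 5.0: compounds (0.7 nM to 77 uM) titrated against 4 nM rice enzyme and 400 uM 4-MU-alpha-glucoside for 20 min at room temperature; NaOH/glycine stop, read ex 365/em 440 nm, Hill-fitted AC50.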

[17] = biological target: Cytochrome P450 3A4 (Homo sapiens) (UniProt P08684); assay: qHTS Assay for Activators of Cytochrome P450 3A4 (AID 885); further: nearly all actives have a fitted effect of over 65% in size
Cytochrome P450 3A4 (Homo sapiens), sequence (P08684 whole entry, looked up): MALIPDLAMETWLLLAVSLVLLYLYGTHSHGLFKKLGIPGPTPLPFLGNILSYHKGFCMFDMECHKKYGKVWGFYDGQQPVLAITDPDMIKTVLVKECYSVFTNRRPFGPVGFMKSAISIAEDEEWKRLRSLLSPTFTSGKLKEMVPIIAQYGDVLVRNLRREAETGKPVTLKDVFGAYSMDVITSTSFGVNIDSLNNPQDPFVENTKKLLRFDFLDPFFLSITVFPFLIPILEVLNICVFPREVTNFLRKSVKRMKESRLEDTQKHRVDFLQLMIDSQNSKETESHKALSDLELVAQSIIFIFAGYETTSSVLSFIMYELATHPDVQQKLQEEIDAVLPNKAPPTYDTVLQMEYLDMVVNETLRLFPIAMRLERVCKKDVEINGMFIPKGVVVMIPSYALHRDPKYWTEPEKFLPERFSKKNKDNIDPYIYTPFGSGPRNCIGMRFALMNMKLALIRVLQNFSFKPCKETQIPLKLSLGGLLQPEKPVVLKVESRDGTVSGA
Outline: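 Human CYP3A4 dealkylates Luciferin-PPXE to luciferin, which luciferase detection converts to light. Substrate was at its KM (25uM), buffer 200mM KPO4, reaction 60 min at RT.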

[18] = qHTS Assay for Identification of Small Molecule Antagonists for NFkB Signaling Pathway (AID 895; active means well fitted inhibition curve with a large enough effect in the signal ratio, with a control signal flat, not every such curve was filed as active; the % refers to the signal ratio; further: on the % scale 0 is the no-effect control and ±100 the full control effect)
Outline: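 NFkB-bla ME-180 cervical carcinoma cells with beta-lactamase reporter under NFkB response element; compounds added, then TNF alpha at 10 pM final (EC50), 5 h at 37 C. LiveBLAzer substrate 2 h, room temperature; emission 460/530 nm at 405 nm excitation.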

Nc1nc2c(nc(Br)n2[C@@H]2O[C@H]3COP(=O)(O)O[C@@H]3[C@H]2O)c(=O)[nH]1
active: Potency [5] 12.1 µM
inactive: activity change, negative = inhibition [1] 8.86% [at 38 µM] | Potency [2] | activity change, negative = inhibition [3] -0.742% [at 38 µM] | activity, negative = inhibition [4] -10.7% [at 38 µM] | Potency [6] > 46 µM | Potency [7] | Potency [8] | outcome [9] | outcome [10] | Potency [11] | Potency [12] | outcome [13] | outcome [14] | outcome [15] | Potency [16]

Nc1ncnc2c1nc(Sc1ccc(Cl)cc1)n2[C@@H]1O[C@H]2COP(=O)(O)O[C@@H]2[C@H]1O
inactive: activity change, negative = inhibition [1] 6.42% [at 38 µM] | Potency [2] | activity change, negative = inhibition [3] -0.761% [at 38 µM] | activity, negative = inhibition [4] 5.32% [at 38 µM] | Potency [5] > 46 µM | Potency [6] > 46 µM | Potency [7] | Potency [8] | outcome [9] | outcome [10] | Potency [11] | Potency [12] | outcome [13] | outcome [14] | outcome [15] | Potency [16]

Cc1ccccc1N1CCN(S(=O)(=O)C[C@@]23CC[C@H](C[C@H]2NC(=O)[C@@H](N)CCS(C)(=O)=O)C3(C)C)CC1
inactive: activity change, negative = inhibition [1] 28.6% [at 38 µM] | Potency [2] | activity change, negative = inhibition [3] 14% [at 38 µM] | activity, negative = inhibition [4] -9.73% [at 38 µM] | Potency [5] > 46 µM | Potency [6] > 46 µM | Potency [7] | Potency [8] | outcome [9] | Potency [17] | Potency [18] | outcome [10] | Potency [11] | Potency [12] | outcome [13] | outcome [14] | outcome [15] | Potency [16]

N[C@H](CCC(=O)NCS(=O)(=O)O)C(=O)O
inactive: activity change, negative = inhibition [1] 3.52% [at 38 µM] | Potency [2] | activity change, negative = inhibition [3] 4.56% [at 38 µM] | activity, negative = inhibition [4] -7.51% [at 38 µM] | Potency [5] > 46 µM | Potency [6] > 46 µM | Potency [7] | Potency [8] | outcome [9] | outcome [10] | Potency [11] | Potency [12] | outcome [13] | outcome [14] | outcome [15] | Potency [16]

NC(N)=N[C@H](CCC(=O)O)C(=O)O
inactive: activity change, negative = inhibition [1] -11% [at 38 µM] | Potency [2] | activity change, negative = inhibition [3] -4.2% [at 38 µM] | activity, negative = inhibition [4] 0.861% [at 38 µM] | Potency [5] > 46 µM | Potency [6] > 46 µM | Potency [7] | Potency [8] | outcome [9] | Potency [17] | outcome [10] | Potency [11] | Potency [12] | outcome [13] | outcome [14] | outcome [15] | Potency [16]
